# pPAFAH FP inh: pPAFAH enzyme inhibitors, primary screen, biochemical, fluorescence polarization, human; inhibition, % at 3.39 µM; actives 1.5% (n = 330,000); Platelet-activating factor acetylhydrolase (Homo sapiens), Q13093; AID 463082, 2010; recombinant pPAFAH, FP-rhodamine probe fluorescence polarization;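 active = inhibition above the mean inhibition across the screen plus 3 SD, cut at about 25% in these data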;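 also: inhibitors block binding of the rhodamine activity-based probe so polarization drops; 0% = enzyme with DMSO and 100% = wells lacking pPAFAH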
# PME-1 primary: PME-1 inhibitors via competitive probe labeling, primary screen, biochemical, fluorescence polarization, FP-Rh probe, HTS; Protein phosphatase methylesterase 1 (Homo sapiens), Q9Y570; recombinant PME-1; inhibition, % at 5.9 µM; actives 0.53% (n = 320,000);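 active = inhibition above the campaign mean of all compounds plus 3 SD, cut at about 26% in these data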;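 also: competitive labeling of PME-1 active site by serine hydrolase directed probe; 0% = PME-1 with DMSO and 100% = wells lacking PME-1 enzyme; inhibitors block probe labeling so polarization falls and inhibition rises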
# PAFAH1B3 FP inh: PAFAH1B3 enzyme inhibitors, primary screen, biochemical, fluorescence polarization, human; Platelet-activating factor acetylhydrolase IB subunit alpha1 (Homo sapiens), Q15102; actives 0.28% (n = 340,000); recombinant PAFAH1B3, FP-rhodamine probe; inhibition, % at 3.39 µM;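 active = inhibition above the screen-wide average of all tested compounds plus 3 SD, cut at about 25% in these data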;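 also: 0% = enzyme with DMSO only and 100% = wells lacking PAFAH1B3 protein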
# Target sequence (Q15102 whole entry, looked up): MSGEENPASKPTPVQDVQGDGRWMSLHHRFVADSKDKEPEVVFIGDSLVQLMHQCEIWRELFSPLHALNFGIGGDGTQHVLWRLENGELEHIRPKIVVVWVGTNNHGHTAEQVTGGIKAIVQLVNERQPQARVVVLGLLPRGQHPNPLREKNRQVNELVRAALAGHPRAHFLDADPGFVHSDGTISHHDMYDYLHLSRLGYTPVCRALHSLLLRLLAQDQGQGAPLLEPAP
# PAFAH2 FP inh: PAFAH2 enzyme inhibitors, primary screen, biochemical, fluorescence polarization, human; AID 492956, 2010; inhibition, % at 3.39 µM; recombinant PAFAH2, FP-rhodamine activity probe; Platelet-activating factor acetylhydrolase 2, cytoplasmic (Homo sapiens), Q99487; actives 0.99% (n = 340,000);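 active = inhibition above the mean over all tested compounds plus 3 SD, cut at about 30% in these data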;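 also: inhibitors block probe labeling of enzyme so polarization drops; 0% = enzyme with DMSO and 100% = wells lacking PAFAH2 protein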
# Fam108B counter: mouse Fam108B serine hydrolase inhibitors, primary screen, counter-screen for RBBP9 inhibitor project, biochemical, fluorescence polarization; recombinant Fam108B, FP-Rh probe fluorescence polarization; inhibition, % at 9.51 µM; actives 0.33% (n = 300,000);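 active = inhibition above the screen mean inhibition plus 3 SD, computed separately per campaign, cut at about 18% in these data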;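 also: inhibitors lower polarization as less probe binds the enzyme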
# PAFAH1B2 inh: PAFAH1B2 enzyme inhibitors, primary screen, biochemical, fluorescence polarization, human. Platelet-activating factor acetylhydrolase IB subunit alpha2 (Homo sapiens), P68402. recombinant PAFAH1B2, FP-rhodamine activity probe. inhibition, % at 3.39 µM. actives 1.2% (n = 340,000). AID 492953, 2010;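 active = inhibition above the mean of all tested compounds plus 3 SD, cut at about 24% in these data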;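 also: 0% = enzyme with DMSO and 100% = wells lacking PAFAH1B2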
# Target sequence (P68402 whole entry, looked up): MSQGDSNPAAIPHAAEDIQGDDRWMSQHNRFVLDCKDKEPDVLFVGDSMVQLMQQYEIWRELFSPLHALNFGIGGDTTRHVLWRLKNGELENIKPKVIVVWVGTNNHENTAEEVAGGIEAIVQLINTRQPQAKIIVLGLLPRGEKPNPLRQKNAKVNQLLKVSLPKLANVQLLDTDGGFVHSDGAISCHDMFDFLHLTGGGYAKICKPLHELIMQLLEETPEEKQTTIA
# PAFAH2 confirm: PAFAH2 enzyme inhibitors, confirmation, biochemical, fluorescence polarization, human; actives 65% (n = 2,300); inhibition, % at 3.39 µM; shares compounds with PAFAH2 FP inh; recombinant PAFAH2, FP-rhodamine activity probe;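 active = mean inhibition over three repeats above a set limit taken from the earlier primary screen, cut at about 30% in these data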;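 also: inhibitor blocks binding of rhodamine activity probe so polarization falls; 0% = enzyme with DMSO and 100% = wells lacking PAFAH2 protein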
# The depositor's hits bear a star; nt = no result given. Most compounds without a hit are left out; they make up all but 2.9% or so of the library.
SMILES,pPAFAH FP inh,PME-1 primary,PAFAH1B3 FP inh,PAFAH2 FP inh,Fam108B counter,PAFAH1B2 inh,PAFAH2 confirm
CCCC(C)NC(=O)CSc1nnc2ccccn12 (stereo not given),0,-6,-3,2,-3,3,nt
O=S(=O)(c1ccc(Cl)cc1Cl)n1ccc2cccnc21,-2,10,-2,0,2,-1,nt
CCOc1ccc(CCNC(=O)c2cc(C)on2)cc1OCC,-3,-6,-2,2,-2,-4,nt
O=C(COC(=O)c1ccc2[nH]c3c(c2c1)CCCC3)Nc1ccccc1Cl,3,1,8,32*,1,1,23
CCOC(=O)N1CCC(NC(=O)c2cnc3n(c2=O)CCS3)CC1,0,-1,8,10,3,7,nt
CCCC(C)NC(=O)COC(=O)c1ccccc1SCC(=O)NC(C)CCC (stereo not given),6,0,2,39*,0,1,43*
COc1ccccc1-c1c(NC(=O)c2ccco2)n(C)c2ccccc2c1=O,2,-1,nt,nt,0,nt,nt
COc1ccc(/C=C/C(=O)OCC(=O)N2CCCCCC2)cc1OC,4,nt,3,33*,nt,6,15
Cc1ccc(/C=C/C(=O)OCC(=O)NCc2ccccc2)o1,nt,nt,-6,52*,nt,1,40*
COc1ccc(-c2[nH]ncc2N=Nc2cc(C)cc(C)c2)cc1,-5,-1,-1,2,-2,2,nt
COc1ccc(C(=O)OCC(=O)c2ccc[nH]2)cc1,4,-3,-2,40*,nt,-3,31*
O=C(COC(=O)c1cccs1)Nc1cccc(S(=O)(=O)N2CCCCC2)c1,7,nt,19,69*,nt,-6,64*
Cc1cccc(C)c1N1CCN(C(=O)N2CCOCC2)CC1,2,7,2,44*,1,1,44*
Cn1cc(Cl)c(C(=O)NNC(=S)NC2CCCCC2)n1,4,-5,8,-2,4,8,nt
CC1CC(NC(=O)CC#N)CC(C)(C)C1 (stereo not given),2,-4,-6,-1,0,4,nt
O=C1CCN(Cc2ccccc2)C=C1c1cccc(O)c1,3,nt,1,1,nt,7,nt
Cn1cc(C(=O)NCc2ccc(Cl)cc2)c(=O)c2cc(S(=O)(=O)N3CCOCC3)ccc21,4,4,4,-1,3,4,nt
CCN(CC)S(=O)(=O)c1cccc(NC(=O)COC(=O)C2CC3C=CC2C3)c1 (stereo not given),20,1,-3,38*,11,3,26
O=C(COC(=O)C1C2CC3OC(=O)C1C3C2)Nc1cccc(C(F)(F)F)c1 (stereo not given),7,-3,10,71*,1,-2,78*
O=C(OCC12CC3CC(CC(C3)C1)C2)c1ccc(NCc2cc(O)ccc2O)cc1,nt,nt,-2,6,nt,5,nt
CC1CCCCC1NC(=O)COC(=O)c1cccn1C (stereo not given),8,-4,0,85*,nt,0,68*
CCN(c1ccccc1)S(=O)(=O)c1ccc(Cl)c(NC(=O)CN2CCCCCC2)c1,6,-2,5,4,3,2,nt
O=c1c2c(nc3nc(Cc4ccccc4)[nH]n13)CCC2,7,0,7,67*,-5,-3,59*
O=C(COC(=O)C1CCCC1)Nc1cccc(Cl)c1Cl,8,nt,11,32*,nt,5,7
COc1ccc(/C=C2\N=C(c3c(-c4ccccc4)noc3C)OC2=O)cc1OC,2,4,7,34*,-3,1,14
Cc1cc(=O)[nH]c(SCC(=O)Nc2nc(-c3ccccc3)cs2)n1,4,-2,8,8,1,4,nt

# Screens (PubChem BioAssay)
